Experiment [1] is described as follows: NCI Yeast Anticancer Drug Screen. Data for the rad50 strain (AID 155).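 Further: 0% = growth of vehicle-only cultures of the same strain.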 As to conditions: S. cerevisiae rad50 strain growth inhibition, active compounds read high. Summed up:
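Compounds were tested on a yeast strain with an engineered DNA damage repair alteration; the reported value is growth inhibition normalised to vehicle treatment.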

Experiment [2] can be described thus: NCI Yeast Anticancer Drug Screen. Data for the mec2-1 strain (AID 157). To be noted: S. cerevisiae mec2-1 strain, active compounds read high. The procedure, abridged:
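Using mec2-1 yeast: add compound, measure growth, express inhibition versus vehicle-treated cultures.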

A short description of experiment [3]: NCI Yeast Anticancer Drug Screen. Data for the sgs1 mgt1 strain (AID 161).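 Further: 0% = growth of cultures given vehicle only.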 As to conditions: S. cerevisiae sgs1 mgt1 strain, active compounds read high. The procedure, abridged: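 Compounds are added to genetically altered yeast, and growth is compared with cultures given vehicle alone to give percent inhibition.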
Experiment [4] can be described thus: NCI Yeast Anticancer Drug Screen. Data for the cln2 rad14 strain (AID 165).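 Further: 0% = growth equal to vehicle treated cultures.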 To be noted: S. cerevisiae cln2 rad14 strain, active compounds read high. The procedure, abridged: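 Yeast strain cln2 rad14, bearing defects in cell cycle control and DNA repair, serves as the test system; values reflect growth inhibition compared with vehicle.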
Experiment [5] in a line: NCI Yeast Anticancer Drug Screen. Data for the bub3 strain (AID 167). To be noted: S. cerevisiae bub3 mutant strain, active compounds read high. The procedure, abridged: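 Growth of a checkpoint-deficient yeast mutant is measured after compound exposure. Values represent inhibition relative to vehicle.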
A short description of experiment [6]: NCI Yeast Anticancer Drug Screen. Data for the mlh1 rad18 strain (AID 175). As to conditions: S. cerevisiae mlh1 rad18 strain growth inhibition, active compounds read high. Summed up: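 Steps: expose repair-defective yeast to compound; measure growth; express inhibition against vehicle-treated controls.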
Setting [7] is: at 5.0 µM (retest, dose inferred, filed as 0.5).
The mark [8] stands for this setting: at 50.0 µM (retest, dose inferred, filed as 5.0).

This is part of a sample that, as a whole, favours compounds with a hit. Of some 79,000 tested, about 15% had one in any assay. Values without a mark were called inactive. Active and inactive are the calls of the source. No stated cut-off is given here; in the data, active means growth inhibition above about 70%; inactive means the rest.

From PubChem BioAssay (NCI) come the findings set out here.

Turning to `N#CC1C(=O)SC2c3ccccc3C(=O)c3ccccc3C12` (stereo not given), the growth inhibition in experiment [1] (setting [7]) was -3%; in experiment [1] (setting [8]) it was 51%; in experiment [1] (at 50.0 µM), 63.8%; in experiment [2] (setting [7]) it was -28%; in experiment [2] (setting [8]) it was -4%; in experiment [2] (at 50.0 µM), 0.05%. The growth inhibition is -6% in experiment [3] (setting [7]); 5% in experiment [3] (setting [8]); 38% in experiment [3] (at 50.0 µM); 6% in experiment [4] (setting [7]); 36% in experiment [4] (setting [8]); 42.6% in experiment [4] (at 50.0 µM). Besides, the growth inhibition was -8% in experiment [5] (setting [7]); 27% in experiment [5] (setting [8]); 32.8% in experiment [5] (at 50.0 µM); -8% in experiment [6] (setting [7]); 58% in experiment [6] (setting [8]); 69.8% in experiment [6] (at 50.0 µM).
As to `CN(C)c1nc(=Nc2ccc(N=c3nc(N(C)C)ss3)cc2)ss1`, the growth inhibition in experiment [1] (setting [7]) was 0%; in experiment [1] (setting [8]), 97% (active); in experiment [1] (at 50.0 µM) it was 91.8% (active); in experiment [2] (setting [7]), 4%; in experiment [2] (setting [8]), 96% (active); in experiment [2] (at 50.0 µM) it was 92.8% (active). The growth inhibition in experiment [3] (setting [7]) was 28%; in experiment [3] (setting [8]), 98% (active); in experiment [3] (at 50.0 µM), 88.2% (active); in experiment [4] (setting [7]), -4%; in experiment [4] (setting [8]), 93% (active); in experiment [4] (at 50.0 µM) it was 69%. Also, the growth inhibition in experiment [5] (setting [7]) was 4%; in experiment [5] (setting [8]), 98% (active); in experiment [5] (at 50.0 µM) it was 93.4% (active); in experiment [6] (setting [7]), 11%; in experiment [6] (setting [8]), 98% (active); in experiment [6] (at 50.0 µM), 96.9% (active).
In the case of `C=CCNC(=O)NC1=CSC2=NC(=O)C3(NN12)c1ccccc1-c1ccccc13`, the growth inhibition in experiment [1] (setting [7]) was -1%; in experiment [1] (setting [8]), 50%; in experiment [1] (at 50.0 µM), 76.7% (active); in experiment [2] (setting [7]), -13%; in experiment [2] (setting [8]), 48%; in experiment [2] (at 50.0 µM) it was 68.2%. Further, the growth inhibition in experiment [3] (setting [7]) is -2%; in experiment [3] (setting [8]), 63%; in experiment [3] (at 50.0 µM), 82.5% (active); in experiment [4] (setting [7]), 0%; in experiment [4] (setting [8]) it was 83% (active); in experiment [4] (at 50.0 µM), 73.4% (active). The growth inhibition in experiment [5] (setting [7]) was -6%; in experiment [5] (setting [8]), 66%; in experiment [5] (at 50.0 µM) it was 76.4% (active); in experiment [6] (setting [7]), -6%; in experiment [6] (setting [8]), 64%; in experiment [6] (at 50.0 µM) it was 82.1% (active).
Regarding `Cc1c2cc(Cl)ccc2cc2c1ccc1ccccc12`, the growth inhibition in experiment [1] (setting [7]) was 12%; in experiment [1] (setting [8]), 5%; in experiment [1] (at 50.0 µM), 96.7% (active); in experiment [2] (setting [7]), -7%; in experiment [2] (setting [8]) it was 6%; in experiment [2] (at 50.0 µM), 98.8% (active). In addition, the growth inhibition was 2% in experiment [3] (setting [7]); 14% in experiment [3] (setting [8]); 99.2% (active) in experiment [3] (at 50.0 µM); -3% in experiment [4] (setting [7]); 8% in experiment [4] (setting [8]); 70.8% (active) in experiment [4] (at 50.0 µM). Moreover, the growth inhibition was -6% in experiment [5] (setting [7]); -4% in experiment [5] (setting [8]); 96.5% (active) in experiment [5] (at 50.0 µM); -4% in experiment [6] (setting [7]); 16% in experiment [6] (setting [8]); 98.5% (active) in experiment [6] (at 50.0 µM).
For `Cc1cc(N(CCC#N)CCC#N)ccc1/C(N=Nc1cccc([N+](=O)[O-])c1)=N/NC(=O)c1cc(Cl)ccc1O`, the growth inhibition in experiment [1] (setting [7]) is 8%; in experiment [1] (setting [8]), 47%; in experiment [1] (at 50.0 µM), 63.4%; in experiment [2] (setting [7]) it was 8%; in experiment [2] (setting [8]), 25%; in experiment [2] (at 50.0 µM), 47%. The growth inhibition in experiment [3] (setting [7]) was 9%; in experiment [3] (setting [8]), 49%; in experiment [3] (at 50.0 µM), 66%; in experiment [4] (setting [7]), -1%; in experiment [4] (setting [8]) it was 28%; in experiment [4] (at 50.0 µM), 23.9%. Besides, the growth inhibition in experiment [5] (setting [7]) is 8%; in experiment [5] (setting [8]) it was 58%; in experiment [5] (at 50.0 µM), 79.3% (active); in experiment [6] (setting [7]), 12%; in experiment [6] (setting [8]), 29%; in experiment [6] (at 50.0 µM) it was 31.9%.
In the case of `O=C1NC(c2cccc3ccccc23)Nc2ccc(Cl)cc21` (stereo not given), the growth inhibition in experiment [1] (setting [7]) was 18%; in experiment [1] (setting [8]) it was 95% (active); in experiment [1] (at 50.0 µM), 74% (active); in experiment [2] (setting [7]), 10%; in experiment [2] (setting [8]), 96% (active); in experiment [2] (at 50.0 µM) it was 84.8% (active). Further, the growth inhibition in experiment [3] (setting [7]) is 5%; in experiment [3] (setting [8]), 97% (active); in experiment [3] (at 50.0 µM), 83% (active); in experiment [4] (setting [7]) it was 12%; in experiment [4] (setting [8]), 85% (active); in experiment [4] (at 50.0 µM), 56.3%. Besides, the growth inhibition in experiment [5] (setting [7]) was 1%; in experiment [5] (setting [8]), 96% (active); in experiment [5] (at 50.0 µM) it was 80.6% (active); in experiment [6] (setting [7]), 20%; in experiment [6] (setting [8]), 94% (active); in experiment [6] (at 50.0 µM), 77.2% (active).
`O=[N+]([O-])c1ccc(Oc2c(Cl)cccc2Cl)cc1`: the growth inhibition in experiment [1] (setting [7]) is -7%; in experiment [1] (setting [8]), 9%; in experiment [1] (at 50.0 µM) it was -12.9%; in experiment [2] (setting [7]) it was -13%; in experiment [2] (setting [8]), -5%; in experiment [2] (at 50.0 µM), -11.7%. Besides, the growth inhibition in experiment [3] (setting [7]) was -6%; in experiment [3] (setting [8]), -33%; in experiment [3] (at 50.0 µM) it was 5.4%; in experiment [4] (setting [7]), -9%; in experiment [4] (setting [8]), -1%; in experiment [4] (at 50.0 µM), -44.1%. In addition, the growth inhibition in experiment [5] (setting [7]) was 14%; in experiment [5] (setting [8]), 19%; in experiment [5] (at 50.0 µM), 75.5% (active); in experiment [6] (setting [7]) it was -12%; in experiment [6] (setting [8]) it was 13%; in experiment [6] (at 50.0 µM), 14.8%.
In the case of `O=C1/C(=C/O)CCc2c1ccc1ccccc21`, the growth inhibition in experiment [1] (setting [7]) was 15%; in experiment [1] (setting [8]), 98% (active); in experiment [1] (at 50.0 µM), 98.4% (active); in experiment [2] (setting [7]), 9%; in experiment [2] (setting [8]), 99% (active); in experiment [2] (at 50.0 µM), 99% (active). Besides, the growth inhibition in experiment [3] (setting [7]) was -9%; in experiment [3] (setting [8]) it was 98% (active); in experiment [3] (at 50.0 µM), 99.1% (active); in experiment [4] (setting [7]), 6%; in experiment [4] (setting [8]) it was 99% (active); in experiment [4] (at 50.0 µM), 97.7% (active). Moreover, the growth inhibition in experiment [5] (setting [7]) was 10%; in experiment [5] (setting [8]), 98% (active); in experiment [5] (at 50.0 µM), 98.9% (active); in experiment [6] (setting [7]), 17%; in experiment [6] (setting [8]) it was 98% (active); in experiment [6] (at 50.0 µM), 96.2% (active).
Turning to `Cc1c(N)cccc1[N+](=O)[O-]`, the growth inhibition is 2% in experiment [1] (setting [7]); 8% in experiment [1] (setting [8]); 97.8% (active) in experiment [1] (at 50.0 µM); -6% in experiment [2] (setting [7]); 6% in experiment [2] (setting [8]); 98.6% (active) in experiment [2] (at 50.0 µM). Also, the growth inhibition was -3% in experiment [3] (setting [7]); -1% in experiment [3] (setting [8]); 97.4% (active) in experiment [3] (at 50.0 µM); -1% in experiment [4] (setting [7]); 7% in experiment [4] (setting [8]); 95.5% (active) in experiment [4] (at 50.0 µM). The growth inhibition in experiment [5] (setting [7]) is 3%; in experiment [5] (setting [8]) it was 15%; in experiment [5] (at 50.0 µM), 98.2% (active); in experiment [6] (setting [7]), 0%; in experiment [6] (setting [8]), 2%; in experiment [6] (at 50.0 µM), 98.5% (active).
Turning to `Cn1cc(NC(=O)c2cc(NC(=O)CCCCCCCCC(=O)Nc3cc(C(=O)Nc4cc(C(=O)NCCC(N)N)n(C)c4)n(C)c3)cn2C)cc1C(=O)NCCC(=N)N`, the growth inhibition is 83% (active) in experiment [1] (setting [7]); 98% (active) in experiment [1] (setting [8]); 89.8% (active) in experiment [1] (at 50.0 µM); 87% (active) in experiment [2] (setting [7]); 98% (active) in experiment [2] (setting [8]); 90.8% (active) in experiment [2] (at 50.0 µM). The growth inhibition in experiment [3] (setting [7]) is 80% (active); in experiment [3] (setting [8]), 99% (active); in experiment [3] (at 50.0 µM), 91.5% (active); in experiment [4] (setting [7]) it was 45%; in experiment [4] (setting [8]), 95% (active); in experiment [4] (at 50.0 µM) it was 88% (active). For the same compound, the growth inhibition is 86% (active) in experiment [5] (setting [7]); 98% (active) in experiment [5] (setting [8]); 91.5% (active) in experiment [5] (at 50.0 µM); 88% (active) in experiment [6] (setting [7]); 97% (active) in experiment [6] (setting [8]); 90% (active) in experiment [6] (at 50.0 µM).
